# ASM inhibitor – blocks human secretory acid sphingomyelinase. placental ASM, HMU-PC fluorogenic substrate, 60 min. P17405. AID 504937. 0.006% of 340,000 active. Potency, µM (titrated, usually from 57.5 µM), inactives show at the highest dose activity change, negative = inhibition, hits mostly inhibitors; note: potency is the fitted concentration of half-maximal effect
# Target sequence (P17405 47-631 limits assumed): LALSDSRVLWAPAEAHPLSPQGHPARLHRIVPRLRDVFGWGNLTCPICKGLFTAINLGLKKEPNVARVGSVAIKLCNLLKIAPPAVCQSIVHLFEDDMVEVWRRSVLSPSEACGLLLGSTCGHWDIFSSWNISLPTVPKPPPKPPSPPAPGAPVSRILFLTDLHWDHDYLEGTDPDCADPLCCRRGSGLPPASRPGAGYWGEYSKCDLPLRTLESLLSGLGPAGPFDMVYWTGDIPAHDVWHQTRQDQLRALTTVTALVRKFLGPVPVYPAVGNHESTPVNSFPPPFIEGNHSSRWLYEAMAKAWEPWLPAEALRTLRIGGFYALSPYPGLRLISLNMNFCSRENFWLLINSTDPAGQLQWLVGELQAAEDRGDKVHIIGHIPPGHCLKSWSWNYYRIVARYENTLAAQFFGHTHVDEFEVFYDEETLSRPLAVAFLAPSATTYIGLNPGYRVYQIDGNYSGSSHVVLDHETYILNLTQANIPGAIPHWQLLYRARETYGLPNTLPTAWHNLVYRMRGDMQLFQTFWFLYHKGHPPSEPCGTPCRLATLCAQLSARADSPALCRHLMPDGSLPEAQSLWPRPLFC
#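 HMU-PC0 cleavage (9 uM final) by human placental ASM, 60 min at 37 °C following 10 min compound exposure at RT; stopped at pH 10, fluorescence Ex 386/Em 447 nm.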
# IL-1B inflam inh – inhibitors of inflammasome signaling (IL-1 beta secretion); THP-1 LPS/ATP IL-1B secretion, AlphaLISA, 16 h; hits give low values; activity change, % at 57.5 µM; 4.7% of 360,000 active; in the data active = activity change below about -50%; inconclusive = mostly about -30% to -49%; note: % is set by controls: 0 for no effect and ±100 for the full control effect
#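 Secreted IL-1B measured by AlphaLISA bead assay after 16 h compound exposure of THP-1 cells; compounds (final up to 57.5 uM) added 1 h before LPS (250 ng/mL) and ATP (1.25 mM) stimulation; lower signal means less secretion.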
# TGFb SMAD3 inh – inhibitors of TGF-b signaling | 1.2% of 410,000 active | HepG2 CAGA-GFP TGF-b/SMAD3 reporter, GFP fluorescence, 18 h; TGF-beta stimulated, 500 pg/mL final | Potency, µM (highest dose often 46.1 µM), without a hit: at the top dose activity, negative = inhibition, usual class: inhibitors; note: potency is the fitted concentration of half-maximal effect; % is set by controls: 0 for no effect and ±100 for the full control effect; nearly all actives have a fitted effect of over 65% in size
#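 HEPG2 CAGA-GFP, 1000 cells/well; 2 h settle, 37 C; cpd via pin tool; TGF-b 500 pg/mL final; 18 h, 37 C; GFP imaging ex488/em500-530; %Activity normalised to -TGF-b and +DMSO controls; CRC fit, curve class.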
# HepG2 tox – HepG2 cytotoxicity, counter-screen for TGF-b inhibitors | Potency, µM (series often up to 46.1 µM), without a hit: top-dose activity change, negative = cytotoxicity, most hits filed as cytotoxic | HepG2 CAGA-GFP viability, ATP luminescence, 18 h | 0.76% of 410,000 active; note: potency is the fitted concentration of half-maximal effect
#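 CellTiter-Glo luminescence gave cytotoxicity after 18 hours at 37 degrees C. The cells were HepG2 CAGA-GFP in 1% FBS DMEM, stimulated with 500 pg/mL TGF-beta after compound addition. %Activity was normalised to no-cell wells (complete cell-killing) and DMSO (no toxicity), and curves were fitted and classified.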
# TDP1 cell noCPT – qHTS for Inhibitors of human tyrosyl-DNA phosphodiesterase 1 (TDP1): qHTS in cells in absence of CPT | DT40 Tdp1-/- hTDP1 cells, no CPT, ATP luminescence, 48 h | Potency, µM (series often up to 46.2 µM), without a hit: at the highest dose activity change, negative = growth inhibition, actives largely listed as inhibitors | 15% of 420,000 active; note: potency is the fitted concentration of half-maximal effect; % is set by controls: 0 for no effect and ±100 for the full control effect; nearly all actives have a fitted effect of over 55% in size
#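 Growth kinetics read by CellTiter-Glo luminescence after ≥48 hr at 37 °C. Cells: DT40 Tdp1-/- stably carrying human TDP1, 400 per well, compound exposure in the absence of CPT (DMSO vehicle).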
# DT40 TDP1 CPT – growth inhibition of DT40 Tdp1-/-;hTDP1 cells with camptothecin (screen for TDP1 inhibitors); chicken DT40 Tdp1-/-;hTDP1 cells + 20 nM CPT, ATP luminescence, 48 h; Potency, µM (doses to about 46.2 µM), for inactives: at the top dose activity change, negative = growth inhibition, usual class: inhibitors; 12% of 420,000 active; AID 686979; note: potency is the fitted concentration of half-maximal effect; % is set by controls: 0 for no effect and ±100 for the full control effect; nearly all actives have a fitted effect of over 55% in size
#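 Cell growth measured by CellTiter-Glo luminescence after a minimum 48 h, 37 C compound exposure with 20 nM CPT in Tdp1-knockout DT40 cells stably expressing hTDP1, seeded 400/well; qHTS titration format.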
# An asterisk follows results filed as active; ? = inconclusive; · = no result shown; [ ] = another dose, or the depositor's remark. In the library only some 19% were active in any assay of this set; here they are far more common. Unless noted, calls come from the whole dose curve; as a rule, active = well fitted curve in the direction sought with a large enough effect; inconclusive = small, poorly fitted or top-dose-only effect, or another doubt; inactive = no such curve, though single readings can be large; an effect the other way counts as inactive or inconclusive.
SMILES,ASM inhibitor,IL-1B inflam inh,TGFb SMAD3 inh,HepG2 tox,TDP1 cell noCPT,DT40 TDP1 CPT
COc1ccccc1OCCCN1C(=O)C(=O)c2cccc(C)c21,-4%,21,?,-37%,1.5µM*,4.6µM*
COc1ccccc1C(=O)Nc1ccc(C(=O)N2CCCCC2)cc1,1%,-28,6%,-3%,-3%,5%
Cc1cc(C(=O)N2CCCC(C(=O)c3cc(F)ccc3F)C2)c(C)o1 (configuration not stated),3%,-4,1%,16%,18µM*,?
COc1ccc2ncc3c(-c4ccccc4)nn(-c4ccc(C)c(C)c4)c3c2c1,·,·,23%,1%,9.2µM*,12µM*
CCCCNC(=O)C1(C)CCN1C(=O)c1ccc2ccccc2n1 (configuration not stated),·,58,22%,-1%,-21%,?
CCOc1ccc(N(CC(=O)NC(C(C)C)C(C)C)S(=O)(=O)c2ccc(OC)c(OC)c2)cc1,1%,5,?,-42%,23µM*,?
CC(=O)NC(c1ccccc1)c1nc(-c2ccc(C)c(C)c2)cs1 (configuration not stated),·,?,-5%,-8%,18µM*,16µM*
CC(C)(C)C(=O)NC(=S)NNC(=O)c1ccc(-c2ccccc2)cc1,-7%,142,10µM*,-51%,2.1µM*,3.3µM*
C[C@@H]1CN([C@@H](C)CO)C(=O)CCCn2nncc2CO[C@@H]1CN(C)S(C)(=O)=O,·,7,2%,-6%,7%,24%
CN1CCN(C(=O)C2=C[C@@H](c3ccccc3)C[C@@H](OCc3ccc(CO)cc3)O2)CC1,1%,-26,-10%,-50%,-25%,-23%
CCC1CN(C(=O)Nc2ccc(C)cc2)c2cc(C)ccc2O1 (configuration not stated),0%,-11,-1%,-14%,16µM*,?
CCOc1ccc2nc(N/C(N)=N/S(=O)(=O)c3ccc(C)cc3)nc(C)c2c1,·,-21,-11%,0%,?,?
O=C(C[C@H]1C/C=C\C[C@@H](Cc2ccc(F)cc2)C(=O)OC[C@@H](Cc2c[nH]c3ccccc23)NC1=O)NCCO,-4%,24,?,-6%,?,?
Cc1ccc(CNC(=O)CNC(=S)N(Cc2ccccc2)Cc2ccccc2F)cc1,-2%,-69*,?,-35%,?,-20%
CCCCn1c(N)c(N(CCOC)C(=O)c2cc(-c3ccc(OC)cc3)nc3ccccc23)c(=O)[nH]c1=O,·,-13,1%,-1%,0%,16%
COC(=O)c1ccc(N2CCN(c3ccccc3)CC2)c(N)c1,2%,7,4%,-19%,?,?
COc1ccc(C2=NN(C(=O)CCC(=O)O)C(c3ccc(OC)cc3)C2)cc1 (configuration not stated),0%,13,12%,1%,8%,7%
Cc1c(Cl)cccc1NC(=O)c1ccc2nc(C(C)C)oc2c1,·,·,-2%,-17%,12µM*,?
COCCNC(=O)Cc1c(C)c2c(cc(C)c3c(C)coc32)oc1=O,47%,-4,-13%,-5%,?,-22%
CCOC(=O)c1ccc(-c2c(-c3ccc(OC)cc3)oc(=O)c3cc(OC)c(OC)cc23)cc1F,1%,15,-2%,1%,10µM*,21µM*
COc1ccc(NC(=O)CN(C)C(=O)/C=C/c2cn(-c3ccccc3)nc2-c2ccc(C)cc2)cc1,-9%,-8,-13%,0%,21µM*,?
Cc1cc(Nc2ccc(Cl)cc2)nc(-c2ccccc2O)n1,-29%,-23,-24%,-54%,26µM*,?
O=C(Nc1ccncc1)c1ccc(Cl)c(S(=O)(=O)N2CCCC2)c1,3%,52,-11%,-24%,26µM*,?
CCOC(=O)C1=CCN(S(=O)(=O)c2ccc(Br)cc2)C1c1ccc(C)cc1 (configuration not stated),·,7,?,-26%,26µM*,?
O=c1cc(-c2ccccc2O)oc2cc(O)ccc12,·,·,·,·,-20%,-15%
SMILES,ASM inhibitor,IL-1B inflam inh,TGFb SMAD3 inh,HepG2 tox,TDP1 cell noCPT,DT40 TDP1 CPT
Cc1ccc(NC(=O)COC(=O)c2oc3ccccc3c2C)cc1S(=O)(=O)N1CCOCC1,-11%,7,-11%,-11%,?,?
COc1cc2c(NC3CCN(C(C)C)CC3)nc(N3CCCN(C)CC3)nc2cc1OCCOCCN1CCCC1,·,·,?,-2%,14µM*,10µM*
Cc1cccc(C)c1NC(=S)N/N=C/c1ccc(OCCC(C)C)cc1,-10%,?,0%,-41%,7.3µM*,9.2µM*
CCCCCCN1C[C@@H](n2cc(COC(=O)c3ccccc3)nn2)[C@H](O)C[C@@H]1c1ccccc1,·,25,?,-61%,?,?
O=C(NCc1cccn1Cc1ccccc1)Nc1ccc(Br)cc1F,·,·,-3%,-10%,?,?
O=C(/C=C/c1ccc(O)c(O)c1)O[C@@H]1C[C@@](OC(=O)/C=C/c2ccc(O)c(O)c2)(C(=O)O)C[C@@H](O)[C@@H]1O,·,·,·,·,?,3%
Cc1ccc(-c2nnc(NCc3nc4ccccc4[nH]3)c3ccccc23)cc1S(=O)(=O)N1CCCCC1,·,-3,-28%,-20%,16µM*,21µM*
COc1ccccc1CN1CC(C(=O)NCc2ccc(C)c(F)c2)CCC1=O (configuration not stated),-3%,49,1%,-1%,4%,-20%
O=C1C=C(c2ccc(Br)c3ccccc23)C[C@@H](c2ccc3c(c2)OCO3)C1,-7%,-5,?,-10%,?,?
CC(=O)c1c(C)[nH]c(C(=O)OCC(=O)c2c(N)n(CC(C)C)c(=O)n(C)c2=O)c1C,-4%,23,2%,-5%,23µM*,?
CC1(C)CCC[C@]2(C)C(CS(=O)c3ccccc3)=C(C=O)CC[C@@H]12 (some centres not stated),-2%,?,?,-47%,21µM*,?
COc1ccc(CSc2nnc3[nH]c(=O)cc(N)n23)cc1,13%,8,-2%,-4%,-7%,4%

# Screens: PubChem, National Center for Advancing Translational Sciences (NCATS)
